# Hits are enriched below; roughly 0.74% of the tested compounds scored in any of these assays.
# Vif-A3F inh: Vif-A3F binding inhibition; HeLa A3F-eYFP + Vif (tagged APOBEC3F with the HIV-1 protein that degrades it), YFP fluorescence increase; Potency, µM (top dose mostly 46.1 µM), for the others: at the top dose activity, negative = active; hit rate 0.2% among 390,000; also: potency is read from the fitted curve at half-maximal effect; % of control where 0% means no effect; nearly all actives have a fitted effect of over 65% in size
#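 HeLa cells stably expressing Vif plus C-terminally eYFP-tagged A3F were seeded, incubated overnight at 37 deg C, dosed with compound, incubated overnight again at 37 deg C. Yellow fluorescence (Ex 488/Em 500-530) reported blocked Vif-mediated A3F-eYFP degradation.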
# Vif-APOBEC3G blk: Vif-A3G binding inhibition; HeLa A3G-eYFP + Vif (tagged APOBEC3G with the HIV-1 protein that degrades it), YFP fluorescence, overnight; AID 602310; Potency, µM (top dose mostly 46.1 µM), for the others: at the highest dose activity, negative = active, actives largely listed as inhibitors; hit rate 0.076% among 410,000; Q9HC16; also: potency is read from the fitted curve at half-maximal effect; % is scaled to controls: 0 for no effect and ±100 for the full control effect; nearly all actives have a fitted effect of over 60% in size
# Target sequence (Q9HC16 whole entry, looked up): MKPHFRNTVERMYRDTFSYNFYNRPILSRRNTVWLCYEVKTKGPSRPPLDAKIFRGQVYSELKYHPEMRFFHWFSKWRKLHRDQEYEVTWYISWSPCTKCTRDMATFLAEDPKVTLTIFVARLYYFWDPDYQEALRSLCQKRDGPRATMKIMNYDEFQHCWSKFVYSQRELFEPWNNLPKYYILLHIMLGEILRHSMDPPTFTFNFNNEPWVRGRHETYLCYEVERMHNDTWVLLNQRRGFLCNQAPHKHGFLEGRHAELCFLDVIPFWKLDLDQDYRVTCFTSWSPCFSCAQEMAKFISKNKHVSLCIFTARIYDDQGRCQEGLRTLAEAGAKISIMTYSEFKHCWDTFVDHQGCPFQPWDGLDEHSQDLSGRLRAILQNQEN
#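 Read-out is eYFP fluorescence (Ex 488/Em 500-530) from Vif-expressing HeLa A3G-eYFP cells; more signal means A3G escaped Vif-mediated degradation. Cells plated overnight, compound pinned in, incubated overnight at 37 deg C.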
# Akt phos inh: inhibitors of Akt phosphorylation; Neuro2A IGF-stimulated pAkt S473 HTRF, 20 min; active compounds read low; activity change, % for hits at 50 µM; hit rate 0.32% among 360,000; in the data active = activity change below about -80%; inconclusive = mostly about -51% to -80%; also: % is scaled to controls: 0 for no effect and ±100 for the full control effect
#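 Neuro2A cells in DMEM with 0.5% FBS, overnight at 37 deg C, given compound at single 50 µM final, then IGF (6 nM final) for 20 min at 37 deg C. Lysed; phospho-Akt Ser473 by HTRF after 24 h, 665/615 ratio.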
# PINK1 modulator: PINK1 expression modulation | PINK1 immunofluorescence, high-content cytometry, 24 h | Potency, µM (doses to about 76.6 µM), inactives show at the highest dose activation (PINK1 increase), hits mostly activators | hit rate 0.2% among 410,000 | AID 624263; active = well fitted activation curve with a large enough effect; inconclusive = small, poorly fitted or top-dose-only effect; cell line not stated here; also: potency is read from the fitted curve at half-maximal effect; % of control where 0% means no effect; nearly all actives have a fitted effect of over 65% in size
#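 A stable cell line was treated with compounds at 5 concentrations for 24 hours, with CCCP as control. PINK1 levels and mitochondrial localization were measured by immunofluorescence with mitochondrial, cell and nuclear markers after fixation, read by laser-scanning cytometry.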
# LDHA inh: blocks human lactate dehydrogenase A; purified LDHA, NADH/diaphorase-resazurin fluorescence; active compounds read low; activity change, % (values are at about 110 or 230 µM); hit rate 0.15% among 480,000; in the data active = activity change below about -30%; inconclusive = mostly about -25% to -30%;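 also: plate controls were DMSO wells for no effect and wells without enzyme for full effect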
#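 Human LDH5 (2 nM) was incubated with 0.06 mM NADH and 0.2 mM pyruvate for 5 min at room temperature in Tris pH 7.4. Remaining NADH was coupled through diaphorase/resazurin, and resorufin fluorescence was read at 0 and 20 min.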
# Glioma ERSR ind: induces the endoplasmic reticulum stress response in human glioma cells; hit rate 0.02% among 420,000; Potency, µM, for the others: at the highest dose activation, usual class: activators; U87-MG GRP78 promoter luciferase reporter, 16 h; also: potency is read from the fitted curve at half-maximal effect; series mostly up to about 76 µM; % of control where 0% means no effect; nearly all actives have a fitted effect of over 35% in size
#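 Stably transfected U87-MG human glioma cells carrying a GRP78-based luminescent sensor were seeded at 1000 cells/well, pin-dosed with compounds and incubated 16 h. Luciferase reagent was then added, and end-point luminescence was read after 10 min at room temperature.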
# * = called active by the depositor; i = inactive; ? = inconclusive; / = no result given; [ ] = remark or other dose. Unless noted, calls follow the shape of the dose curve; as a rule, active = well fitted curve in the direction sought with a large enough effect; inconclusive = small, poorly fitted or top-dose-only effect, or another doubt; inactive = no such curve, though single readings can be large; an effect the other way counts as inactive or inconclusive.
SMILES,Vif-A3F inh,Vif-APOBEC3G blk,Akt phos inh,PINK1 modulator,LDHA inh,Glioma ERSR ind
O=C(O)c1cnc(-c2ccccc2)nc1Sc1ccccc1,-6%,0%,i,-2%,-40*,-3%
Cc1cc(N2CCCCCC2)nc(-c2ccccc2O)n1,/,-6%,-91%*,0%,0,0%
Cc1cccc(-n2c(O)c(C=NCCCN3CCOCC3)c3ccccc3c2=O)c1,1%,-1%,-121%*,2%,0,-4%
COC(=O)c1cc(-c2ccc(Cl)cc2)nc2onc(C)c12,/,/,/,/,-4,/
Cc1cc2oc(=O)cc(-c3cc4ccccc4o3)c2cc1C,/,/,/,/,15,/
N#CC1=C(N)Oc2cc(N)ccc2C1c1ccc(F)cc1F (stereo not drawn),22µM*,13µM*,i,10%,7,-5%
CN(Cc1ccc(C(=O)NCC(F)(F)F)cc1)C(=O)c1cccc(F)c1,/,/,/,/,-8,/
N#Cc1c(C(F)(F)F)cc(-c2ccccc2)nc1SCc1nc(N)nc(N2CCOCC2)n1,11µM*,?,i,6%,-7,2%
COc1ccc(C(=O)/C(C#N)=C\c2ccc(Cl)c(Cl)c2)cc1,/,/,/,/,8,/
OC(Cn1cnnc1)c1ccccc1 (stereo not drawn),7%,1%,i,2%,-37*,3%
O=C(Nc1cccc(C(F)(F)F)c1)C1C2CCC3C(CCC21)C3(Cl)Cl (stereo not drawn),/,/,/,/,3,/
C=CCn1c(SCC(=O)N(C)C)nc2sc3c(c2c1=O)CCC3,4%,4%,/,0%,-7,-3%
CC(C)C1NC2(C(=O)c3ccccc3C2=O)C2C(=O)N(c3ccc(F)cc3)C(=O)C12 (stereo not drawn),-9%,-8%,-120%*,1%,1,-3%
COc1ccc(CN2CCN(Cc3ccco3)CC2)cc1,-4%,1%,i,2%,-25,-3%
COC(=O)c1ccc(/C=C/C(=O)c2cccc(N3CCOCC3)c2)cc1,/,/,/,/,9,/
COc1ccc(-c2cc(CCCC(=O)NCCc3ccc(OC)cc3OC)no2)cc1,-3%,-5%,i,11µM*,-1,-4%
CC(=O)C1=C(C)NC(SCC(=O)c2ccc(Cl)cc2Cl)=C(C#N)C1c1ccco1 (stereo not drawn),-16%,1%,i,-7%[38.3 µM],9,-2%
Cc1nnc(SCC(=O)N2CCOCC2)c2ccccc12,-2%,0%,-115%*,-1%,5,-9%
N#C/C(=C\c1ccc(C(=O)O)cc1)c1nc2sc3c(c2c(=O)[nH]1)CCCC3,?,?,i,32µM*,2,-1%
CCc1nc(SCC(=O)NCCc2ccccc2)c2oc3ccccc3c2n1,-2%,0%,-103%*,-1%,-4,-4%
[Cl][In]([Cl])[Cl],/,1%,/,-1%,-80*,-3%
O=C(N=c1ccn(-c2nc3ccccc3nc2NS(=O)(=O)c2ccccc2)cc1)c1cccs1,25µM*,?,i,0%,-5,0%
Cc1ncc(S(=O)(=O)c2ccc(Cl)cc2)c(-c2ccccc2)n1,/,-1%,i,-2%,-5,-6%
CCCNc1nc(N)nc(-c2cc(Cl)ccc2OC)n1,-2%,-1%,-102%*,4%,-3,-5%
O=C1/C(=C\c2cc([N+](=O)[O-])ccc2O)SC(=S)N1Cc1ccc(Cl)cc1,13µM*,?,i,14µM*,-9,-5%
SMILES,Vif-A3F inh,Vif-APOBEC3G blk,Akt phos inh,PINK1 modulator,LDHA inh,Glioma ERSR ind
CCN(CC(=O)Nc1ccc(C(C)=O)cc1)CC(=O)Nc1ccc2c(c1)OCCO2,-4%,-2%,i,1%,-19,-2%
O=C(CN1CCOCC1)Nc1ccccc1Sc1ccccc1,-15%,-9%,i,-1%,-1,-2%
CCCn1nnnc1SCC(=O)Nc1nnc(CC)s1,-2%,0%,-108%*,-1%,2,-2%
O=C(C[n+]1ccccc1Cl)c1ccc(I)cc1,/,1%,/,1%,-1,8%
CC(C)(C)Cc1c(-c2ccc(C#N)cc2)nc2c(Cl)cc(C(F)(F)F)cn12,/,-4%,i,35µM*,-9,-4%
N#C/C(=C\c1ccc(N2CCCCC2)o1)C(N)=O,?,?,i,?,4,4%
N=C1/C(=C\c2coc3ccccc3c2=O)C(=O)N=C2SC(c3ccncc3)=NN12,25µM*,?,i,2%,2,2%
C/C(=N\NC(=O)Nc1ccccc1)c1ccc(Br)cc1,/,/,/,/,-6,/
CC(Sc1ccccc1Cl)C(=O)Nc1ccnn1C(C)C (stereo not drawn),/,/,/,/,-7,/
O=C(O)c1cc2ccc(Br)cc2[nH]1,/,/,/,/,-7,/
CC(C)NC(=O)NS(=O)(=O)c1cnccc1NC1CC2CCC1C2 (stereo not drawn),-8%,-1%,-107%*,0%,-5,0%
O=C(CN1CCCCC1)N1CCCc2c1c(=O)oc1ccc(OCc3ccccc3)cc21,1%,3%,-119%*,0%,-3,-6%
COc1cc(Cl)c(C)cc1NC(=O)CSc1nnc(-c2ccccc2)n1C,/,/,/,/,4,/
COCCN1CCN(C(=O)c2cc(COc3ccc(F)c(F)c3)on2)CC1,-22%,-3%,i,?,-5,6%
O=C(NN=Cc1c(O)ccc2ccccc12)c1ccc2c(c1)OCO2,7.9µM*,?,i,?,2,-1%
CN(C)c1ccc(C(=O)NNC(=O)c2ccc(Cl)cc2)cc1,7%,-2%,i,-1%,-48*,-7%
CCc1ccc(C(=O)NCc2ccnc(N3CCN(C)CC3)c2)s1,/,/,/,/,7,/
COc1cc(C(=O)OCC(=O)Nc2ccc(N3CCOCC3)cc2)ccc1OCC(C)C,?,7.9µM*,i,7%,-1,-4%
O=Cc1ccc(N2CCCC2)c(F)c1,1%,3%,i,-2%,0,3%
O=C(CCN=C1NS(=O)(=O)c2ccccc21)Nc1cc(Cl)cc(Cl)c1,/,/,/,/,-2,/
Cc1cc(Nc2cccc(Cl)c2)nc2ccc(NC(=O)CCC3CCCC3)cc12,/,/,/,/,1,/
CC(=O)/C(N=Nc1ccc(C(=O)O)cc1[N+](=O)[O-])=C(\C)O,0%,0%,i,0%,-9,1%
COc1cc(C(=O)Nc2nccs2)ccc1OCc1c(C)noc1C,-6%,-10%,i,11µM*,3,-1%
Cc1ccc(NC(=O)CSCc2cc(=O)n3ccsc3n2)cc1C,/,/,/,/,4,/

# Screens deposited in PubChem BioAssay by National Center for Advancing Translational Sciences (NCATS).
